Results: PubChem BioAssay AID1053173 (Broad Institute, 2014)
Hit rate of the full screen: of about 1,500 compounds, about 390 (26%) were called active. No rule for the calls is given here. These entries were drawn from the full list. Potency and affinity values are given separately.

Each compound was assayed against Histone-lysine N-methyltransferase NSD2 (Homo sapiens) (UniProt O96028) (assay: blockers of NSD2 H4 peptide methylation – biochemical, AlphaScreen, cherry-picked samples, dose response (AID 1053173;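 also: 0% = neutral control wells and -100% = positive control wells on each plate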)). Details: 120 min; series mostly up to 10 µM; activity change, negative = inhibition: at the top concentration.
Sequence of Histone-lysine N-methyltransferase NSD2 (Homo sapiens) (O96028 whole entry, looked up): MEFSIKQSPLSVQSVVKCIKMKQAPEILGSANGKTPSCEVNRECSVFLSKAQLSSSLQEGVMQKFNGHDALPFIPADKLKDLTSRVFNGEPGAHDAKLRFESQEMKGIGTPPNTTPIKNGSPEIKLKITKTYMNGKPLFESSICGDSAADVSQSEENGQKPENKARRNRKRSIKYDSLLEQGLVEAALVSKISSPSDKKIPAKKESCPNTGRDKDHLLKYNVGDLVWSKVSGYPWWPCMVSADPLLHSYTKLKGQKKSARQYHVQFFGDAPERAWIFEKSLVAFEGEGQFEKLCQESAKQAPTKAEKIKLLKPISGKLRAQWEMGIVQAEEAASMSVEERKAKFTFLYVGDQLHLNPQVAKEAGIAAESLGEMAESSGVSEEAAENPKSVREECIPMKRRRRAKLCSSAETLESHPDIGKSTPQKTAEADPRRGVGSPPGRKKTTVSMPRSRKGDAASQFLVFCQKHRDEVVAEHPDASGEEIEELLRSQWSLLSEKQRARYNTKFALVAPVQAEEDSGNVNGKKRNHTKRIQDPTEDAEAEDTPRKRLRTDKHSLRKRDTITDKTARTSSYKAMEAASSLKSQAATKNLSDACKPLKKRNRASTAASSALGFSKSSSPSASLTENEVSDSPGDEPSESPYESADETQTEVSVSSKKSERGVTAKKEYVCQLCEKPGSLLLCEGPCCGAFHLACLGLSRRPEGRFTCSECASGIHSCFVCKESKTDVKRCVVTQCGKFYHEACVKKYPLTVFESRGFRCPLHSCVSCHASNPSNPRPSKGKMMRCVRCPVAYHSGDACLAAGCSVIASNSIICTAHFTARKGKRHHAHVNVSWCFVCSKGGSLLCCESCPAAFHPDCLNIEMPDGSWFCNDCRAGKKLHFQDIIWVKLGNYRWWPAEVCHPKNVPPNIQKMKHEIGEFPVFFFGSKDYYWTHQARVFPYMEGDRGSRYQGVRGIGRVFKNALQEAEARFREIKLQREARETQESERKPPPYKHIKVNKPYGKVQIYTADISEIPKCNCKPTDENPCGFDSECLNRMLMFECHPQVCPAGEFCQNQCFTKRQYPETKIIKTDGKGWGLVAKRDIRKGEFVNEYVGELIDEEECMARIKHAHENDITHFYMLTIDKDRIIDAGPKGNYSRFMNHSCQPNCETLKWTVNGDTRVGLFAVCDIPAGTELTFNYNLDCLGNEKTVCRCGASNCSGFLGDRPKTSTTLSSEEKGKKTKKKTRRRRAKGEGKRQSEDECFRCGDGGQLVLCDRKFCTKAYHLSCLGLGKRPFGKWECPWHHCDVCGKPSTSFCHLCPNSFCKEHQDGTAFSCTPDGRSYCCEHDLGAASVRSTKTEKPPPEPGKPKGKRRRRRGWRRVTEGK

Activity change, negative = inhibition, inactive:
CC(=O)N1C2CCCCC2S[C@H]2CCCCC21 (stereo partly drawn) 1.03%, O=C(NCc1ccco1)Nc1cccc([N+](=O)[O-])c1 -2.52%, CCCCc1nc2cc(C(=O)N3CCC(O)CC3)ccc2o1 -1.24%, O=C(NC(c1ccc(Cl)cc1)c1cc(Cl)c2cccnc2c1O)c1cccnc1 (stereo not drawn) -3.15%, CCCn1c(C)nc2c(c1=O)c1nc3ccccc3nc1n2-c1ccccc1 3.1%, Cn1c(=O)c(-c2ccccc2)nc2ccccc21 10.3%, CC(=O)Nc1ccc(N(C(=O)CNC(=O)c2ccco2)C(C(=O)NCC2CCCO2)c2ccccc2)cc1 (stereo not drawn) 0.85%, CCN(CC)S(=O)(=O)c1cccc(-c2nnc(SCCCC(=O)c3ccc(F)cc3)o2)c1 3.87%, Cc1[nH]n(-c2ccccc2)c(=O)c1N=Nc1ccccc1C(=O)N1CCCCC1 -7.67%, CC1(C)Cc2c(c(-c3ccco3)[nH]c(=O)c2C#N)CS1 0.181%, CCc1ccc(-c2cc(C)no2)cc1S(=O)(=O)N1CCN(c2ccc(F)cc2)CC1 -4.42%, COc1ccc(NC(=O)CC2C(=O)NCCN2C(=O)c2ccc(N(C)C)cc2)cc1 (stereo not drawn) -1.08%, Cc1cc(NC(=O)CSc2nc3ccccc3cc2C#N)no1 -0.11%, O=C(Nc1ccc(O)cc1)C1CC=CCC1 (stereo not drawn) -10.4%, CC1CN(Cc2nc3c(c(=O)n(C)c(=O)n3C)n2CCCc2ccccc2)CC(C)O1 (stereo not drawn) -1.88%, O=C(OCc1cccc2ccccc12)C1CC(=O)N(c2ccccc2)C1 (stereo not drawn) 3.19%, COc1cccc2c1N1C(=O)c3c(C(=O)O)cccc3C1CC2(C)C (stereo not drawn) 3.68%, COc1ccc(C2C(C(=O)c3ccco3)=C(O)C(=O)N2CC2CCCO2)cc1OC (stereo not drawn) -0.379%, CCOC(=O)c1c(NC(=O)COC)sc2c1CCCC2 10.5%, CCN(C(=S)Nc1ccc(C(C)=O)cc1)C1CCCCC1 -13.8%, CC1CN(Cc2cc(=O)n3ccsc3n2)CC(C)O1 (stereo not drawn) 0.845%, CC(C)CN(C(=O)COC(=O)c1ccc([N+](=O)[O-])s1)c1c(N)n(Cc2ccccc2)c(=O)[nH]c1=O -7.51%, COCCn1c(N)c(N(Cc2ccccc2)C(=O)c2cc(=O)[nH]c3ccccc23)c(=O)[nH]c1=O 0.044%, CCn1c(SCC(=O)N2CCCCC2)nc2c1c(=O)n(C)c(=O)n2C 6.67%, CCOC(=O)C1=C(C)N(C)C(=S)NC1c1ccccc1Cl (stereo not drawn) 9.94%, COc1cc(/C=C2\SC(N)=NC2=O)cc(Cl)c1O -7.1%, O=C(CCc1nnc(-c2ccccc2)o1)NCc1cc(F)ccc1F 3.74%, CCNC(=O)C1CCCN(C(=O)c2ccccc2OC(F)(F)F)CC1 (stereo not drawn) 2.17%, Cc1ccccc1N1CC(C(=O)Nc2ccc(S(=O)(=O)N3CCOCC3)cc2)CC1=O (stereo not drawn) 1.56%, O=C(CN1CCOCCOCCN(CC(=O)Nc2ccccc2)CCOCC1)Nc1ccccc1 4.89%, COc1ccc(NS(=O)(=O)c2cc(NC(=O)COc3ccccc3)ccc2N2CCOCC2)cc1 1.67%, Cc1ccc(S(=O)(=O)c2ccc(Cl)cc2)cc1S(=O)(=O)N1CCOCC1 5.97%, Cc1ccc(/C=N/NC(=O)c2cc3ccccc3cc2O)o1 -3.67%, CCN(Cc1ccccc1)Cc1c(C)[nH]c2c(C)c(C)ccc2c1=O 0.95%, CCCc1cc(=O)n(-c2nc3ccccc3s2)[nH]1 6.4%, CC1(C)Cc2c(c(-c3ccco3)[nH]c(=O)c2C#N)CO1 3.06%, O=C(CSc1nc(-c2ccccc2)c(-c2ccccc2)o1)N1CCCCC1 4.5%, CCOC(=O)c1ccc(N=c2scc(C)n2CC)cc1 -13.2%, CC1(C)CC(N=C2C=CC3=NC45CCCCC4CC4=C(CCCC4)N5C3=C2)CC(C)(C)N1 (stereo not drawn) -4.28%, COc1ccc(N=c2scc(C)n2CCCN2CCCC2=O)cc1 1.93%, CCOC(=O)Nc1ccc(=O)n(Cc2c(Cl)cccc2Cl)c1 4.15%, CN(C(=S)NC(=O)C1(C)CC1(Cl)Cl)c1ccccc1 (stereo not drawn) 6.66%, O=C(NNC(=O)c1ccc(Cl)nc1)c1ccc(Br)cc1 3.91%, Oc1ccc(/C=N/N2CCOCC2)c(O)c1O -4.15%, Nc1cc(=O)[nH]c(SCC(=O)Nc2ccc(Cl)c(Cl)c2)n1 -0.598%, Cc1ccc(NC(=S)N2CCC(NC(=O)c3ccc(F)cc3)CC2)cc1 4.5%, COCC(C)n1c(SCC(=O)NC2CCCCC2C)nc2ccccc2c1=O (stereo not drawn) -6.67%, Cc1cccc(-n2c(Cn3nc(C)c([N+](=O)[O-])c3C)n[nH]c2=S)c1 4.32%, Cc1csc(SCC(=O)Nc2ccc3c(c2)OCCO3)n1 -0.732%, Cc1[nH][nH]c(=O)c1C(c1ccc(-c2ccc(C(=O)O)cc2)o1)c1c(C)[nH][nH]c1=O -3.01%, COC(=O)c1ccccc1-c1ccc(C(c2c(C)[nH][nH]c2=O)c2c(C)[nH][nH]c2=O)o1 -2.23%, Cc1cccc(C(=O)NCc2nnc(SCC(=O)Nc3nnc(C)s3)n2C)c1 3.02%, O=c1c2cnn(-c3ccccc3)c2nc(-c2ccco2)n1-c1ccccc1 3.67%, Cc1ccc(S(=O)(=O)NC(C(=O)N2CCN(S(=O)(=O)c3cccc(F)c3)CC2)C(C)C)cc1 (stereo not drawn) 0.222%, Cc1ccccc1NCC(=O)Nc1cc(S(=O)(=O)N2CCCCC2)ccc1C -1.45%, COc1ccccc1OCC(=O)Nc1ccc(S(=O)(=O)N2CCCC2)cc1 1.45%, Cc1ccc(S(=O)(=O)N(C)CC(=O)NCCCn2ccnc2)cc1 -5.32%, CN(c1ccccc1)c1ncnc2c1ncn2C -5.28%, COc1ccc2c(c1)Cc1sc(NC(C)=O)nc1-2 -4.87%, Cc1nn(-c2ccccn2)c2c1C(=O)C(Br)CC2 (stereo not drawn) -4.7%, CC(=O)c1ccc(N(CC(=O)NCCc2ccccc2)C(=O)c2csnn2)cc1 0.43%, O=C(OCc1ccc([N+](=O)[O-])cc1)c1cc(=O)c2ccccc2o1 5.19%, COc1ccccc1N(CC(=O)NCC1CCCO1)C(=O)CNS(=O)(=O)c1ccc(C)cc1 (stereo not drawn) 1.22%, O=C1c2ccccc2C(=O)N1CCC(c1ccc(F)cc1)c1ccco1 (stereo not drawn) 1.01%, COc1ccc(Cc2nnc(NC(=O)C3CC(=O)N(c4ccc(OC)cc4)C3)s2)cc1 (stereo not drawn) -0.048%, O=C(CN(C(=O)c1csnn1)c1ccc(F)c(Cl)c1)NC1CCCCC1 0.495%, Cc1nc(N)sc1-c1nnc(SCC(=O)Nc2ccccc2C(F)(F)F)n1C -2.66%, CC1=NN(c2ccccc2)C(=O)/C1=C/N(C)C -4.42%, CC(C)(C)NC(=O)COC(=O)c1ccc2c(c1)C(=O)N(Cc1ccco1)C2=O -1.9%, Cn1c(=O)[nH]c(=O)c2c1nc(N/N=C/c1ccncc1)n2Cc1ccc(F)cc1 1.06%, Cc1ccc(-c2csc3nc(CN(C)Cc4ccccc4)[nH]c(=O)c23)cc1 -0.858%, CCC(CC)c1nnc(NC(=O)CCS(=O)(=O)Cc2ccccc2)s1 0.024%, CCCCn1cnc2c(=S)nc(N)[nH]c21 -2.03%, CCn1cc(/C=N\NC(=O)C2(C)CC2(Cl)Cl)c(C)n1 (stereo not drawn) 6.99%, NNC(=O)c1nc(-c2ccccc2)cc(-c2ccccc2)n1 -1.02%, CC12CCC(C)(c3nc4ccccc4nc31)C2(C)C -0.479%, Cc1cc(C)n(CCC(=O)N2CCN(S(=O)(=O)c3ccccc3)CC2)n1 5.12%, Cc1cccc2c(N=NC(=O)c3ccc(NS(=O)(=O)c4cccs4)cc3)c(O)[nH]c12 -5.5%, Cc1cc(S(=O)(=O)NCc2cccnc2)ccc1F -2.37%, O=C(COc1ncnc2c(Cl)cc(Cl)cc12)N1CCCCC1 -0.554%, Cn1ncc2c(Nc3cccc4ccccc34)ncnc21 2.95%, O=C(NCCN1CCOCC1)NC1(C(F)(F)F)Oc2ccccc2O1 -0.91%, CCCCc1ccc(NC(=O)CSc2nc(=O)n(CCN(CC)CC)c3c2CCCC3)cc1 -5.12%, Cc1cc(SCC(=O)Nc2cccnc2Cl)nc2ccccc12 0.285%, COc1ccc(C(=O)Nn2c(SCC(=O)c3ccc(Cl)cc3)nc3ccccc3c2=O)cc1 -2.62%, Cc1ccc(-c2cc(C(=O)N/N=C/c3ccccc3)n[nH]2)o1 -1.55%, Cc1cc(=O)[nH]c(N/N=C/c2c(C)nn(-c3ccccc3Cl)c2Cl)n1 -1.01%, Cc1ccc(O)c(NC(=O)c2cc3nc4c(c(C(F)(F)F)n3n2)CCc2ccccc2-4)c1 -1.53%, O=C(Nc1cc(F)ccc1F)N1CCN(c2ccnc3cc(Cl)ccc23)CC1 -0.162%, COc1ccc(C(=O)C(OC(=O)c2ccc(C)c(NC(C)=O)c2)c2ccccc2)cc1 (stereo not drawn) -3.15%, COCCN(C(=O)CNC(=O)c1ccco1)C(C(=O)NC1CCCC1)c1ccc(OC)cc1 (stereo not drawn) 0.585%, CC1(C)NC(=O)N(CCCOc2ccccc2Br)C1=O -1.93%, CCOc1cc(NC2CS(=O)(=O)CC2O)c(OCC)cc1NC(=O)c1ccccc1 (stereo not drawn) -10.2%, Cc1ccc(N2C(=O)N(CC(=O)Nc3cccc([N+](=O)[O-])c3C)C(=O)C2C)cc1 (stereo not drawn) -2.74%, Cc1ccc(NC(=O)CCC(=O)OCC(F)(F)C(F)F)cc1 -4.16%, O=C(NNC(=O)c1ccc(NC(=O)C2CC2)cc1)c1ccc(F)cc1 -4.45%, CNS(=O)(=O)c1cc(NC(=O)CCCNC(=O)c2ccc(Cl)cc2)ccc1C -3.69%, CC1CCN(CCC(=O)Nc2ccccc2)CC1 -1.04%, Cc1ccc(NC(=O)CCn2c(=O)oc3ccccc32)cc1 1.97%, O=C(CC(=O)Nc1ccc(Cl)cc1)N/N=C\c1cccc(F)c1 7.1%, CC1CCCCC12NC(=O)N(CC(=O)NC(=O)NCc1ccco1)C2=O (stereo not drawn) 5.2%, COc1cccc(CNC(=S)Nc2ccc(Cl)cc2C)c1 2.1%, O=[N+]([O-])c1ccccc1-c1ccc(C(=S)N2CCCC2)o1 -6.85%, Cn1cc(-c2ccccc2C(N)=O)c(=O)c2ccccc21 -1.88%, CC1CCCC(NC(=O)COC(=O)c2c[nH]c(=O)[nH]c2=O)C1C (stereo not drawn) -1.68%, O=C(OCc1cnc(Cl)s1)c1cccs1 -1.1%, Cc1ccc(N2CS(=O)(=O)/C(=C/N(C)C)C2=O)cc1 5.06%, Cn1c(CSCc2ccccc2)nnc1SCC(=O)Nc1nccs1 0.187%
